Source: PubChem BioAssay
Most compounds without a hit are left out; they make up all but 1.2% or so of the library.
VCAM1 TNFa inh – reduces TNF alpha induced VCAM1 expression in HUVEC | HUVEC TNFa-induced VCAM-1 immunofluorescence, high-content imaging | inhibition, % at 2 µM | 0.48% of 95,000 active;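 active = inhibition above the batch mean plus 3 SD, with images confirmed as a hit by eye, cut at about 37% in these data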;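 also: 0% = TNF-stimulated DMSO wells and 100% = unstimulated control wells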
cytoskel mod – modifiers of cytoskeleton assembly; HUVEC TNFa F-actin phalloidin imaging, high content; inhibition, % at 2 µM; 0.18% of 91,000 active;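 active = inhibition above the batch mean plus 3 SD and confirmed as a hit by visual image inspection, cut at about 30% in these data, passing the limit was not always enough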
E-sel TNF inh – blocks E-selectin expression induced by TNF alpha. HUVEC TNFa-induced E-selectin immunofluorescence, high content. inhibition, % at 2 µM. 0.71% of 120,000 active. AID 1246;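 active = inhibition above the batch mean plus 3 SD, and confirmed as a hit on visual image review, cut at about 43% in these data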;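 also: 0% = TNF-stimulated DMSO wells and 100% = unstimulated control wells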
HUVEC tox TNFa – HUVEC cytotoxicity counter-screen, TNF alpha stimulated; HUVEC TNFalpha-stimulated, Hoechst cell count, imaging; cell count reduction, % at 2 µM; 0.17% of 93,000 active;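 active = cell count reduction exceeding the screen mean by over 5 SD, scaled to untreated wells per plate, cut at about 78% in these data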;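 also: cells counted after 24 h of TNF alpha exposure following the 1 h pretreatment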
sdo1 growth – sdo1-depleted yeast growth rescue; 0.21% of 140,000 active; z-score at 10 µM; S. cerevisiae sdo1-depleted JHY4D growth rescue, OD600 30 h; stronger effect = higher value; pdr5 snq2 efflux-pump mutant strain; AID 817;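 active = z-score above 3 at both the 24 hr and the 30 hr optical density reads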;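 also: z-score against mean and SD of all compound wells on the same plate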
Phagocyt inh – blocks phagocytosis by macrophages; J774A.1 macrophage IgG-bead phagocytosis, imaging; inhibition, % at 5 µM; 0.07% of 110,000 active;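 active = inhibition above the mean of the plate negative controls plus 5 SD, cut at about 13% in these data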;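 also: phagocytic index as fraction of beads internalized from green versus red external bead signal; plate controls were DMSO negative control for no effect and cytochalasin-D positive control for full effect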
Numbers without * were called inactive; ? = inconclusive; . = no result shown; [ ] = dose if it differs, or a comment.

SMILES | VCAM1 TNFa inh | cytoskel mod | E-sel TNF inh | HUVEC tox TNFa | sdo1 growth | Phagocyt inh
CC(C)(C)NC(=O)CSc1nnc(C2CC2)n1-c1ccccc1 | . | . | -33 | . | . | .
CC(C)C(C)NC(=O)COC(=O)c1cc(S(=O)(=O)N(C)C)ccc1N1CCCC1 (centres undefined) | . | . | -17 | . | . | .
COc1ccc(C(=O)/C=C/Nc2ccc([N+](=O)[O-])cc2C)c(OC)c1 | -18 | 3 | 100* | 3 | -0.66 | 0
COc1cc(CNCc2ccccn2)ccc1OCc1ccc(Cl)cc1 | . | . | . | . | 0.39 | 0
C=CCNC(=O)c1nn2cccnc2c1Cl | ? | ? | -40 | 92* | 0.61 | 3
COc1cc(C2C(C#N)=C(N)Oc3c2oc(CO)cc3=O)cc(OC)c1OC (centres undefined) | 12 | 8 | 100* | -17 | 0.66 | .
CCN(CC)c1ccc2cc(-c3nc4ccccc4n3C)c(=O)oc2c1 | 70* | -23 | . | 66 | 0.53 | 4
COc1ccc(C(=O)/C=C/Nc2ccc([N+](=O)[O-])cc2C)cc1OC | 2 | -2 | . | -4 | -0.28 | 0
Cc1[nH]n(-c2ccc([N+](=O)[O-])cc2)c(=O)c1N=Nc1nc2ccccc2s1 | 52* | 6 | 19 | -4 | . | .
Cc1cc(Cl)cc(Br)c1OCCNCC(C)O (centres undefined) | -5 | 4 | -5 | -33 | 0.23 | 174*
O=C(CSC(=S)N1CCOCC1)Nc1nc(=O)c2ccccc2s1 | . | . | . | . | 1.1 | 7
N#Cc1ccc(-c2ccc(OCC(=O)NCCCN3CCCC3=O)cc2)cc1 | . | . | -9 | . | . | .
N#Cc1cc([N+](=O)[O-])cnc1N(CCO)CCO | . | . | 11 | . | 0.07 | -8
Cc1ccc2nc(-c3ccc(NC(=O)CCN4C(=O)c5ccccc5C4=O)cc3)sc2c1 | . | . | 65* | . | 0.31 | -5
COc1ccc(CNC(=O)c2ccc(NC(=O)CC3SC(N4CCCCC4)=NC3=O)cc2)cc1 (centres undefined) | -2 | -31 | 77* | -1 | -0.19 | -2
CCn1c(=O)c2c(n3c(=S)[nH]nc13)-c1ccccc1CC21CCCCC1 | . | . | 8 | . | . | .
CCCCOc1ccc(/C=C/C(=O)OCC(=O)NC(=O)NCC(C)C)cc1OCC | . | . | 84* | . | 0.86 | .
CC1=C([N+](=O)[O-])C(c2cccc(Br)c2)C2=C(N1)c1ccccc1C2=O (centres undefined) | 93* | -3 | -33 | 74 | -1.9 | 11
[O-][n+]1c2c(nc3c1-c1ccccc1C3O)CCCC2 (centres undefined) | . | . | 1 | . | . | .
O=S(=O)(NC(=NCCc1ccc(Cl)cc1)c1ccccc1Cl)c1cccs1 | . | . | -26 | . | . | .
Cc1ccc(NC(=O)CCn2c(=O)oc3ccccc32)cc1 | 9 | 35 | . | -30 | -0.6 | -2
CC(NC(=O)CCc1nnc(-c2ccc(-c3ccccc3)cc2)o1)c1nc2ccccc2[nH]1 (centres undefined) | . | . | -11 | . | . | .
Cn1c(=O)c2c(nc(SCC(=O)NCC3CCCO3)n2Cc2ccc(F)cc2)n(C)c1=O (centres undefined) | . | . | 12 | . | . | .
Cn1c(=O)[nH]c(=O)c2c1nc(N1CCCCC1)n2CCCSc1nnnn1-c1ccccc1 | . | . | 89* | . | 0.5 | -5
O=C(Nc1nnc(-c2ccco2)s1)C1CC1 | 3 | 12 | 95* | -7 | -0.3 | 0
SMILES | VCAM1 TNFa inh | cytoskel mod | E-sel TNF inh | HUVEC tox TNFa | sdo1 growth | Phagocyt inh
Cc1cc(C(F)F)nn1CC(=O)NCc1ccco1 | . | . | . | . | 1.1 | -8
COc1ccc(-c2c/c(=N\c3nc(-c4ccccc4)c(C)s3)c3ccccc3o2)cc1O | 51* | 18 | 1 | 55 | 0.73 | .
O=C1c2ccccc2-c2ncnc3cccc1c23 | 6 | 11 | 65* | 3 | . | .
CCC1=Nc2cc(C(=O)NCc3ccco3)ccc2Sc2ccc(C)cc21 | . | . | . | . | -1.3 | 6
O=S1(=O)C=C(Sc2nnc(-c3ccccc3)o2)c2ccccc21 | . | . | 100* | . | -2.1 | 2
N=c1sccn1CC(=O)NCCc1ccc(Cl)cc1 | -11 | 0 | 81* | 0 | 0.49 | 0
O=C(NCc1ccccc1)c1n[nH]nc1-c1ccccc1O | . | . | 58* | . | -0.26 | 1
Oc1ccc(Nc2nc(-c3ccc4ccccc4c3)cs2)cc1 | 75* | 18 | 14 | -8 | -2.1 | 0
Cc1ccc(CN2CCN(C/C(Cl)=C/c3ccccc3)CC2CCO)o1 (centres undefined) | . | . | -5 | . | . | .
Cc1ccc(NC(=O)c2cc(C(=O)c3cc(Cl)ccc3O)cn(-c3ccc(C)cc3)c2=O)cc1 | . | . | -21 | . | -0.58 | -3
CC(C)N(Cc1cn[nH]c1-c1ccc(-c2ccccc2)cc1)Cc1nccn1C | . | . | -40 | . | . | .
O=C(Nc1ccccc1C(=O)NC(Cc1c[nH]c2ccccc12)C(=O)O)c1ccco1 (centres undefined) | 12 | -16 | 0 | 3 | 0.99 | 0
CC(C)CN(C(=O)COC(=O)CCc1c[nH]c2ccccc12)C1CCS(=O)(=O)C1 (centres undefined) | 29 | 39* | -22 | 71 | 0.05 | 1
Clc1ccc(Nc2ccc(-n3ccnc3)nn2)cc1Cl | 17 | 5 | 65* | -21 | -2.1 | 0
COc1cc(NC(=O)c2ccco2)c(OC)cc1NC(=O)c1cc(OC)c(OC)c(OC)c1 | 11 | -16 | . | -19 | 0.07 | 0
O=C1CCCc2c1[nH]c1ccc(Cl)cc21 | 76* | -36 | 0 | 39 | -0.06 | .
CCOC(=O)CSc1nc(N)cc(=O)[nH]1 | -10 | 25 | 77* | -8 | 0.29 | -1
COc1ccc(NS(=O)(=O)c2cc(N/C(=N\S(=O)(=O)c3ccccc3)c3ccc(F)cc3)ccc2Cl)cc1 | . | . | 58 | . | -0.31 | -8
O=C(NC1CCCCC1)N(CCN1CCOCC1)Cc1cc2cc3c(cc2[nH]c1=O)OCCO3 | 1 | 33* | . | -45 | 0.51 | -1
CCCCN(CCCC)c1nc(OC)nc(-n2nnc(C(C)=O)c2C)n1 | 14 | -6 | -6 | -9 | -1.7 | .
Cc1ccc2[nH]c(=O)c(CN(C(=O)c3cccs3)c3ccccc3)cc2c1 | . | . | -2 | . | -0.84 | 0
CCCC1=Nc2cc(C(=O)NCCCOCC)ccc2Sc2ccccc21 | 94* | -46 | -9 | 74 | -0.52 | 11
Cc1ccc(/C([O-])=C(/C(=S)NCc2ccccc2)[n+]2cccc(CO)c2)cc1[N+](=O)[O-] | . | . | 73* | . | . | .
O=C(Nc1ccc2c(c1)OCO2)C1CC(=O)N(c2ccc3c(c2)OCCO3)C1 (centres undefined) | . | . | -20 | . | . | .
Cc1c(Cl)cccc1-n1ccnc1SCC(=O)O | 94* | -31 | . | 78* | 0 | 0
O=C(O)c1cc2nc3c(c(C(F)(F)F)n2n1)CCc1ccccc1-3 | 85* | -41 | . | 74 | -0.36 | 0
O=C(Cc1ccc(-n2cccc2)cc1)NC1CCCCCC1 | 41* | -9 | -18 | -10 | -0.49 | .
NC(=S)N/N=C/c1ccc(-c2cc(Cl)cc(Cl)c2)o1 | 4 | -2 | 21 | 10 | -2.3 | -1
O=C(Nc1cc2ccccc2oc1=O)c1ccccc1 | . | . | 72* | . | . | .
